Experimental data taken from PubChem BioAssay (EPA / NIEHS).
Calls of active or inactive are those of the source. The calls were made as follows: active = hit-call score of the fitted dose curve at least 0.9, where 1 is the maximum; inactive = score below 0.9.

How the values were obtained:
Conditions in all cases: mRNA level, 48 h; actives raise or lower the signal
[1] = read-out: CFLAR gene, CFLAR (gene 8837); test: LTEA_HepaRG_CFLAR: Life Technologies and Expression Analysis (LTEA) Assay for CFLAR gene using HepaRG (AID 2283455)
Method in brief: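 Transcript level by qRT-PCR (normalized to ACTB, GAPDH and POLR2A) after 48 h chemical exposure of HepaRG cells, top concentration 100 uM with half-log steps, 0.5% DMSO vehicle, duplicates; fitted bidirectionally against DMSO baseline.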

[2] = read-out: Forkhead box O1 (FOXO1), FOXO1 (gene 2308); test: LTEA_HepaRG_FOXO1: Life Technologies and Expression Analysis (LTEA) Assay for Forkhead box O1 (FOXO1) using HepaRG (AID 2283456)
Method in brief: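 FOXO1 transcript quantified by qRT-PCR after 48 h chemical exposure (top 100 uM, half-log steps, 0.5% DMSO) of HepaRG cells, housekeeping-normalized (ACTB/GAPDH/POLR2A). Changes fitted in both directions relative to vehicle.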

[3] = read-out: growth arrest and DNA damage 45 (GADD45A), GADD45A (gene 1647); test: LTEA_HepaRG_GADD45A: Life Technologies and Expression Analysis (LTEA) Assay for growth arrest and DNA damage 45 (GADD45A) using HepaRG (AID 2283458)
Method in brief: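 Transcript induction or loss, quantified by TaqMan qRT-PCR against three housekeeping genes, is the read-out. HepaRG cells received chemicals for 48 h across eight half-log concentrations from 100 uM in 0.5% DMSO; gain and loss fitted relative to DMSO.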

[4] = read-out: Forkhead box O3 (FOXO3), FOXO3 (gene 2309); test: LTEA_HepaRG_FOXO3: Life Technologies and Expression Analysis (LTEA) Assay for Forkhead box O3 (FOXO3) using HepaRG (AID 2283459)
Method in brief: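 FOXO3 transcript measured by qRT-PCR (normalized to ACTB, GAPDH, POLR2A) after 48 h exposure of HepaRG cells in serum-free induction medium. Duplicates, eight half-log concentrations up to 100 uM, 0.5% DMSO; gain or loss fitted against DMSO.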

[5] = read-out: ABC Transporter (ABCB1), ABCB1 (gene 5243); test: LTEA_HepaRG_ABCB1: Life Technologies and Expression Analysis (LTEA) Assay for ABC Transporter (ABCB1) using HepaRG (AID 2283460)
Method in brief: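 ABCB1 transcript level measured by TaqMan qRT-PCR against three housekeeping genes after 48 h chemical exposure of differentiated HepaRG cells. Top concentration 100 uM, half-log steps, eight points, 0.5% DMSO vehicle; bidirectional fit relative to DMSO.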

[6] = read-out: growth arrest and DNA damage 45 (GADD45B), GADD45B (gene 4616); test: LTEA_HepaRG_GADD45B: Life Technologies and Expression Analysis (LTEA) Assay for growth arrest and DNA damage 45 (GADD45B) using HepaRG (AID 2283461)
Method in brief: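 Differentiated HepaRG cells, plated 48 h then switched to serum-free induction medium, were exposed 48 h in duplicate to eight half-log concentrations from 100 uM in 0.5% DMSO; mRNA quantified by qRT-PCR, normalized to ACTB/GAPDH/POLR2A, bidirectional fit versus DMSO.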

[7] = read-out: ABC Transporter (ABCC3), ABCC3 (gene 8714); test: LTEA_HepaRG_ABCC3: Life Technologies and Expression Analysis (LTEA) Assay for ABC Transporter (ABCC3) using HepaRG (AID 2283462)
Method in brief: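 HepaRG cells in serum-free induction medium were exposed for 48 h in duplicate to 8-point half-log concentrations topping at 100 uM in 0.5% DMSO. ABCC3 mRNA was measured by qRT-PCR normalized to ACTB, GAPDH and POLR2A, with bidirectional fitting versus DMSO.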

[8] = read-out: ABC Transporter (ABCB11), ABCB11 (gene 8647); test: LTEA_HepaRG_ABCB11: Life Technologies and Expression Analysis (LTEA) Assay for ABC Transporter (ABCB11) using HepaRG (AID 2283463)
Method in brief: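 ABCB11 transcript levels quantified by TaqMan qRT-PCR against three housekeeping genes after 48 h chemical exposure of HepaRG cultures. Concentrations up to 100 uM in half-log steps, 0.5% DMSO vehicle; both induction and suppression scored.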

[9] = read-out: ABC Transporter (ABCC2), ABCC2 (gene 1244); test: LTEA_HepaRG_ABCC2: Life Technologies and Expression Analysis (LTEA) Assay for ABC Transporter (ABCC2) using HepaRG (AID 2283464)
Method in brief: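 HepaRG cells were plated 48 h, switched to serum-free induction medium, then exposed in duplicate for 48 h to 8 concentrations (top 100 uM, half-log steps, 0.5% DMSO). ABCC2 mRNA was measured by qRT-PCR normalized to ACTB/GAPDH/POLR2A; bidirectional fitting versus DMSO.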

[10] = read-out: Broad substrate specificity ATP-binding cassette transporter ABCG2 (Homo sapiens) (UniProt Q9UNQ0); test: LTEA_HepaRG_ABCG2: Life Technologies and Expression Analysis (LTEA) Assay for ABC Transporter (ABCG2) using HepaRG (AID 2283465)
Method in brief: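 ABCG2 transcript was quantified by TaqMan qRT-PCR against three housekeeping genes in HepaRG cells. Cells were treated in duplicate for 48 h across an 8-point half-log series up to 100 uM, with 0.5% DMSO vehicle. Gain or loss versus DMSO was fit.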

[11] = read-out: ATP-citrate lyase (ACLY), ACLY (gene 47); test: LTEA_HepaRG_ACLY: Life Technologies and Expression Analysis (LTEA) Assay for ATP-citrate lyase (ACLY) using HepaRG (AID 2283466)
Method in brief: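 ACLY mRNA quantified by qRT-PCR on Fluidigm arrays against three housekeeping genes, after 48 h chemical treatment of HepaRG cells (top concentration 100 uM, half-log steps, 0.5% DMSO vehicle). Up- or down-regulation fitted relative to DMSO.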

[12] = read-out: Peroxisomal acyl-coenzyme A oxidase 1 (ACOX1) gene, ACOX1 (gene 51); test: LTEA_HepaRG_ACOX1: Life Technologies and Expression Analysis (LTEA) Assay for Peroxisomal acyl-coenzyme A oxidase 1 (ACOX1) gene using HepaRG (AID 2283467)
Method in brief: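 ACOX1 transcript levels were quantified by TaqMan qRT-PCR against three housekeeping genes after 48 h chemical exposure of differentiated human HepaRG cells. Exposure used eight half-log steps topping at 100 uM, 0.5% DMSO vehicle, in duplicate. Bidirectional curve fits were made relative to DMSO.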

[13] = read-out: Alkaline Phosphatase, Placental (ALPP) gene, ALPP (gene 250); test: LTEA_HepaRG_ALPP: Life Technologies and Expression Analysis (LTEA) Assay for Alkaline Phosphatase, Placental (ALPP) gene using HepaRG (AID 2283468)
Method in brief: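 Differentiated human HepaRG cells were plated and cultured 48 h, then exposed in duplicate for 48 h in serum-free induction medium to eight half-log concentrations from 100 uM in 0.5% DMSO. ALPP mRNA was measured by TaqMan qRT-PCR, normalized to ACTB, GAPDH, POLR2A.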

[14] = read-out: Bcl-2 (BAD) gene, BAD (gene 572); test: LTEA_HepaRG_BAD: Life Technologies and Expression Analysis (LTEA) Assay for Bcl-2 (BAD) gene using HepaRG (AID 2283469)
Method in brief: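 Read-out: qRT-PCR of BAD mRNA, normalized to three housekeeping genes. Human HepaRG cultures got 48 h chemical exposure in 0.5% DMSO, duplicate eight-point half-log series topping at 100 uM. Gain or loss of signal fitted versus DMSO vehicle.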

[15] = read-out: Bcl-2 (BAX) gene, BAX (gene 581); test: LTEA_HepaRG_BAX: Life Technologies and Expression Analysis (LTEA) Assay for Bcl-2 (BAX) gene using HepaRG (AID 2283470)
Method in brief: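 Cells were thawed, plated for 48 h, moved to serum-free induction medium and dosed for 48 h (highest concentration 100 uM, half-log steps, 0.5% DMSO). Total RNA was then analysed for BAX expression by qRT-PCR.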

[16] = read-out: adenosine kinase (ADK) gene, ADK (gene 132); test: LTEA_HepaRG_ADK: Life Technologies and Expression Analysis (LTEA) Assay for adenosine kinase (ADK) gene using HepaRG (AID 2283471)
Method in brief: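 Differentiated HepaRG cells dosed 48 h in serum-free induction medium, 0.5% DMSO vehicle, eight half-log concentrations from 100 uM, in duplicate. ADK mRNA by TaqMan qRT-PCR normalised to ACTB, GAPDH, POLR2A; bidirectional fit versus DMSO.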

[17] = read-out: Alpha-fetoprotein (AFP) gene, AFP (gene 174); test: LTEA_HepaRG_AFP: Life Technologies and Expression Analysis (LTEA) Assay for Alpha-fetoprotein (AFP) gene using HepaRG (AID 2283472)
Method in brief: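 Chemicals were tested on differentiated HepaRG cells for 48 hours at eight concentrations up to 100 uM, with 0.5% DMSO as vehicle. AFP expression was then quantified by qRT-PCR and analyzed for gain or loss relative to DMSO.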

[18] = read-out: BCL2L11 (gene 10018); test: LTEA_HepaRG_BCL2L11: Life Technologies and Expression Analysis (LTEA) Assay for Bcl-2 (BCL2L11) gene using HepaRG (AID 2283473)
Method in brief: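 Differentiated human HepaRG cells in serum-free induction medium were exposed in duplicate for 48 h to eight concentrations (top 100 uM, half-log steps, 0.5% DMSO). BCL2L11 mRNA was quantified by TaqMan qRT-PCR, normalized to ACTB/GAPDH/POLR2A, bidirectional fit versus DMSO.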

Measured: outcome

Chain of Broad substrate specificity ATP-binding cassette transporter ABCG2 (Homo sapiens) (Q9UNQ0 whole entry, looked up): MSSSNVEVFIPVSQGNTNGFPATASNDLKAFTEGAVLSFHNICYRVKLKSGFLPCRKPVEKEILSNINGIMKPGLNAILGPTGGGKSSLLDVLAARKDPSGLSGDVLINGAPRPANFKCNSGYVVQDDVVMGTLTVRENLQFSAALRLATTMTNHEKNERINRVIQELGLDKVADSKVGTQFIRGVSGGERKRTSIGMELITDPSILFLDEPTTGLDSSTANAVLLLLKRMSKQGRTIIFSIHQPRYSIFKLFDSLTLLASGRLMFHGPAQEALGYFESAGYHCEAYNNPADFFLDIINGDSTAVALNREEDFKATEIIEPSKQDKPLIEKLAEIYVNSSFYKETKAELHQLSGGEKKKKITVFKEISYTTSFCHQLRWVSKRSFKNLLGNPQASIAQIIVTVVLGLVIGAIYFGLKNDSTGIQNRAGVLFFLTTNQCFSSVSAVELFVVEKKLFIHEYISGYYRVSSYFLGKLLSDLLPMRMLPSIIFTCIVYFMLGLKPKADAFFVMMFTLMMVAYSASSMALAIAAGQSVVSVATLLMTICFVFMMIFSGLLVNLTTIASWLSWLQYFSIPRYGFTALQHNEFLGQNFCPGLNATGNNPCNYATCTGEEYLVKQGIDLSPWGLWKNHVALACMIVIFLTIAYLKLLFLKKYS

c1cc[n+]2c(c1)-c1cccc[n+]1CC2
inactive: [1] | [2] | [3] | [4] | [5] | [6] | [7] | [8] | [9] | [10] | [11] | [12] | [13] | [14] | [15] | [16] | [17] | [18]
